# PubChem BioAssay AID761 (NMMLSC, 2007)
# The whole screen tested about 190,000 compounds, of which about 400 (0.21%) were called active. About 2% were inconclusive and are not listed.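 How the source made its calls: active means percent activity GTP binding at least 20 points away from the 100% baseline, either down as inhibitor or up as activator; inconclusive means compound flagged as likely green fluorescent from well-wide comparison; inactive means the rest.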 Shown is part of a subset that was picked to be rich in actives.
# Target: Cell division control protein 42 homolog (Homo sapiens) (UniProt P60953)
# Sequence (P60953 whole entry, looked up): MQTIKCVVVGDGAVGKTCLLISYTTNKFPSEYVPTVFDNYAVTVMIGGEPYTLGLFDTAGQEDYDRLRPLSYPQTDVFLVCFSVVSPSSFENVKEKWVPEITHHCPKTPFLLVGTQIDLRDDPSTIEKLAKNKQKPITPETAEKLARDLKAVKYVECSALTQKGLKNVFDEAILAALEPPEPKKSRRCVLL
# Assay: modulators of GTP binding to wildtype Cdc42, primary screen, biochemical, multiplex bead flow cytometry, Bodipy-GTP (AID 761);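 further: median bead fluorescence of bound Bodipy-FL-GTP at 100 nM; 0% = excess unlabeled GTP control and 100% = no compound control; below 100% means less GTP binding so inhibitor and above means activator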
# Conditions: GST-Cdc42 beads, at 10 µM, actives lie on both sides
row,Compound,percent activity (GTP binding)
1,COc1ccc(NC(=O)c2c(SC)nsc2SC)cc1,105% (inactive)
2,O=C(/C=C/c1ccc(Cl)c([N+](=O)[O-])c1)c1cccnc1,79% (active)
3,Cc1cccc(C(=O)NNC(=O)c2cccc([N+](=O)[O-])c2)c1,105% (inactive)
4,O=C(C1CCCO1)N1CCN(C(=S)NC2CC2)CC1 (configuration not stated),98% (inactive)
5,CCOc1ccc(N(CC(=O)NCCc2ccc(OC)cc2)S(C)(=O)=O)cc1,100% (inactive)
6,COc1cc(/C=C/C(=O)OCC(=O)N2CCOCC2)ccc1OCC#N,97% (inactive)
7,C/C(Cn1nnc2ccccc21)=N\OC(=O)c1cc(F)c(F)cc1Cl,89% (inactive)
8,CN1CCN(c2nc(Nc3ccc(O)cc3)nc3ccccc23)CC1,95% (inactive)
9,Cc1ccc(Nc2c(F)c(F)c(F)c(F)c2C(=O)O)c(C)c1,134% [activator] (active)
10,COc1ccc(C)cc1NC(=O)CSc1nnc(CC(=O)Nc2ccccc2F)n1C,101% (inactive)
11,CC(=O)c1ccc(NC(=O)CSC(=S)N2CCCC2)cc1,97% (inactive)
12,CCC(c1nnnn1C1CCCC1)N(Cc1cccs1)Cc1cc2cccc(C)c2[nH]c1=O (configuration not stated),103% (inactive)
13,CCCCn1c(=O)c(C(C)=O)c(O)c2ccccc21,96% (inactive)
14,CCOC(=O)c1ccccc1NC(=O)CSc1nc2ccccc2c(=O)[nH]1,92% (inactive)
15,Cc1ccc(C(=O)CS(C)(=O)=O)cc1,104% (inactive)
16,CCC(C)NCC(=O)Nc1ccc([N+](=O)[O-])cc1C(=O)Nc1ccccc1F (configuration not stated),98% (inactive)
17,O=C(COC(=O)C1CCCCC1)Nc1ccc([N+](=O)[O-])cc1,96% (inactive)
18,OCCC1CN(Cc2ccccc2-c2ccco2)CCN1Cc1ccsc1 (configuration not stated),92% (inactive)
19,COC(=O)C1=CN(Cc2ccc(OC)c(OC)c2)C=C(C(=O)OC)C1c1cccs1,99% (inactive)
20,COc1cccc(OC)c1C(=O)OCC(=O)/C(C#N)=C(\C)N,95% (inactive)
21,CC1(C)C(c2cccs2)=[N+]([O-])C2(CCCCC2=O)N1O (configuration not stated),99% (inactive)
22,Cc1cccc2cc(CN(Cc3ccc4c(c3)OCO4)Cc3nnnn3C3CCCC3)c(=O)[nH]c12,94% (inactive)
23,OCCC1CN(Cc2cccn2-c2nccs2)CCN1CCc1ccccc1 (configuration not stated),95% (inactive)
24,CCn1c(COc2c(C)cccc2C)nnc1SCc1nc2ccccc2c(=O)[nH]1,94% (inactive)
25,O=C(CCN1CCN(C/C=C/c2ccccc2)CC1)Nc1cccc(F)c1,98% (inactive)

row,Compound,percent activity (GTP binding)
1,O=C(c1ccc(OC2CCN(Cc3ccccn3)CC2)cc1)N1CCCCCC1,96% (inactive)
2,COc1ccc(NC(=O)CSc2nnc(-c3ccccc3F)n2C2CC2)cc1S(N)(=O)=O,97% (inactive)
3,O=C(NCc1cccs1)c1cc(-c2ccccn2)nc2ccc(Br)cc12,98% (inactive)
4,O=C1Nc2cc(Cl)c(Cl)cc2N(O)N1c1ccccc1Cl,92% (inactive)
5,O=C(CSc1ccccc1)Nc1ccc(C(=O)Nc2cccc(O)c2)cc1,77% (active)
6,Cc1nc(N2CCC(C)CC2)c2c(C)c(C(=O)Nc3cc(F)ccc3C)sc2n1,92% (inactive)
7,Cc1cc(N/N=C/c2ccccc2F)c2ccccc2n1,96% (inactive)
8,COC(=O)c1c(NC(=O)CCCC(=O)O)sc2c1CCCCC2,97% (inactive)
9,S=C(Nc1cccc(Br)c1)N1CCn2cccc2C1c1cccnc1 (configuration not stated),96% (inactive)
10,CCOC(=O)C1(Cc2cccc(OC)c2)CCCN(S(=O)(=O)c2cccnc2)C1 (configuration not stated),100% (inactive)
11,CCCn1nc(Oc2nc(NC(C)C)nc(N(C)C)n2)ccc1=O,97% (inactive)
12,CCCC(C)C(=O)NCc1ccncc1 (configuration not stated),98% (inactive)
13,COc1ccccc1NC(=O)C1=C(C)NC(=O)NC1c1ccc(C)s1 (configuration not stated),93% (inactive)
14,CCOc1cc(N2CCOCC2)c(OCC)cc1NC(=O)c1ccc(C)s1,94% (inactive)
15,O=C(/C=C/c1ccc(Cl)cc1Cl)c1cccnc1,88% (inactive)
16,C=CCn1c(CCNC(=O)c2ccccc2F)nnc1SCC(=O)Nc1ccc(OC)cc1,96% (inactive)
17,CC(=O)N/N=C/c1cc2c(cc1[N+](=O)[O-])OCO2,97% (inactive)
18,O=C(/C=C\c1cn(-c2ccccc2)nc1-c1cccs1)N1CCOCC1,100% (inactive)
19,COc1ncnc2sc3c(c12)CCCC3,103% (inactive)
20,CC(=O)c1ccc(NC(=O)C(C)N(C)CC(=O)Nc2ccccc2Cl)cc1 (configuration not stated),98% (inactive)
21,O=C(CSc1nnnn1-c1ccc(O)cc1)N1N=C(c2ccc3ccccc3c2)CC1c1ccccc1 (configuration not stated),98% (inactive)
22,Cc1ccc([N+](=O)[O-])c(OCCCNCC(C)O)c1 (configuration not stated),103% (inactive)
23,CCOC(=O)c1ccccc1NC(=S)N1CCC(C(N)=O)CC1,97% (inactive)
24,O=C(Cn1cnc([N+](=O)[O-])n1)NCCc1ccccc1,97% (inactive)
25,Cc1ccc2c(c1)C1CN(C)CCC1N2C(=S)Nc1ccc(Cl)cc1Cl (configuration not stated),97% (inactive)

row,Compound,percent activity (GTP binding)
1,COc1ccc(C(C)=O)cc1CSc1nc2nc(C)cc(C)n2n1,96% (inactive)
2,Cc1nnc(N/N=C/C2CC=CCC2)[nH]c1=O (configuration not stated),96% (inactive)
3,Cc1cc(NC(=O)CSc2nccn2-c2ccc([N+](=O)[O-])cc2)no1,96% (inactive)
4,Nc1nc(SCC(=O)N2CCN(S(=O)(=O)c3ccc(Cl)cc3)CC2)n[nH]1,100% (inactive)
5,Cn1cnnc1Sc1ccc(S(C)(=O)=O)cc1[N+](=O)[O-],99% (inactive)
6,Cc1ccccc1CC1(CO)CCCN(C(=O)c2cc(-c3ccccc3)no2)C1 (configuration not stated),98% (inactive)
7,CCN1CC(CN(C)Cc2nc(-c3ccc(Cl)cc3)no2)CC1=O (configuration not stated),101% (inactive)
8,Cc1c(C(N)=O)sc2ncn(CCOc3ccccc3)c(=O)c12,89% (inactive)
9,O=C(Nc1cccnc1)c1ccc(Cl)c([N+](=O)[O-])c1,96% (inactive)
10,COc1ccc(CCNC(=O)C(=O)NCc2ccccc2C)cc1OC,100% (inactive)
11,COc1ccc(/C=N/Nc2ncnc3sc4c(c23)CCCC4)cc1O,73% (active)
12,O=C(COC(=O)c1ccccc1)Nc1cccc(S(=O)(=O)N2CCOCC2)c1,96% (inactive)
13,C=CCN(CC=C)S(=O)(=O)c1ccc(C(=O)Nc2nc3c(s2)CCc2ccccc2-3)cc1,138% [activator] (active)
14,CC(=O)Nc1ccc(NC(=O)CSc2nnc(COc3ccccc3C)n2CC2CCCO2)cc1 (configuration not stated),99% (inactive)
15,O=C(O)/C=C/c1cn(-c2ccccc2)nc1-c1cccs1,93% (inactive)
16,Cc1ccc(C)c(-n2nnnc2SCC(=O)c2c(N)n(C)c(=O)n(C)c2=O)c1,93% (inactive)
17,CC(=O)C1=C(C)NC2=C(C(=O)CC(C)(C)C2)C1C (configuration not stated),96% (inactive)
18,COc1ccccc1C(=O)CSc1cccc[n+]1[O-],94% (inactive)
19,CCOC(=O)c1nc(Nc2ccc(C(=O)OC)cc2)c2ccccc2n1,74% (active)
20,S=C(NC1CCCCC1)NN1CCOCC1,99% (inactive)
21,CCCCN(C(=O)COc1ccc(NC(C)=O)cc1)C1CCS(=O)(=O)C1 (configuration not stated),96% (inactive)
22,O=C(COc1cc(Cl)c(Cl)cc1Cl)NCCc1ccccn1,94% (inactive)
23,OC1CCCN(c2ncnc3c2nnn3Cc2c(F)cccc2Cl)C1 (configuration not stated),94% (inactive)
24,COc1c(F)c(F)c(C(=O)O)c(Nc2ccccc2C)c1F,100% (inactive)
25,Cc1cccc2cc(CN(Cc3cccs3)C(c3nnnn3C3CCCC3)C(C)C)c(=O)[nH]c12 (configuration not stated),72% (active)

row,Compound,percent activity (GTP binding)
1,CC(=O)Nc1ccccc1NC(=O)c1cc(C)cc(C)c1,98% (inactive)
2,Cc1ccccc1OCCOc1ccc([N+](=O)[O-])cc1/C=N/n1cnnc1,95% (inactive)
3,Cc1cccc(C(=O)OC(C)CN2CCN(C)CC2)c1 (configuration not stated),101% (inactive)
4,CC(=O)N1CCc2cc(Br)cc(S(=O)(=O)CCC(=O)Nc3c(C)n(C)n(-c4ccccc4)c3=O)c21,100% (inactive)
5,CC(=O)NCCc1nc2cc(NC(=O)c3ccccc3)ccc2n1C,102% (inactive)
6,O=C(CCl)N(Cc1cccc([N+](=O)[O-])c1)c1cccc(Cl)c1,96% (inactive)
7,Cc1ccc(Cl)cc1NC(=O)COC(=O)CC(C)(C)C,90% (inactive)
8,CC(=O)c1cc(C#N)c(N2CC(C)OC(C)C2)nc1C (configuration not stated),98% (inactive)
9,CC(/C=N/NC(=O)c1ccncc1)=C\c1ccco1,99% (inactive)
10,NS(=O)(=O)c1ccc(NC(=O)/C=C/c2ccccc2Cl)cc1,97% (inactive)
11,COC(=O)c1cc(NC(=O)CN2CCN(C(C)=O)CC2)cc(C(=O)OC)c1,99% (inactive)
12,O=C(O)/C=C/c1ccc(OCCCF)cc1,101% (inactive)
13,CCCN(CCC)c1ccc(C(O)c2nnc(-c3ccccc3)o2)cc1 (configuration not stated),95% (inactive)
14,NS(=O)(=O)c1ccc(CCNC(=O)c2ccc(Cl)cc2[N+](=O)[O-])cc1,92% (inactive)
15,O=C(c1ccccc1Cl)N(Cc1ccccc1F)N1C(=O)CCCC1=O,98% (inactive)
16,COC(=O)c1ccc(-n2cnc3ccccc32)nc1,95% (inactive)
17,Cc1cc(N2CCN(C)CC2)nc2ccc(NC(=S)N3CCOCC3)cc12,96% (inactive)
18,CN(c1ccccc1)S(=O)(=O)c1ccc(Cl)c(C(=O)OCC(=O)N2CCOCC2)c1,96% (inactive)
19,CCNC(=O)COC(=O)CCNC(=O)c1cccc(C)c1,102% (inactive)
20,O=C(NNc1cc(Cl)ccc1Cl)c1cccnc1Cl,97% (inactive)
21,O=C(/C=C/c1ccccc1)Oc1coc(CSc2ncccn2)cc1=O,91% (inactive)
22,Cc1ccccc1NC(=S)NNC(=O)c1cccc(Br)c1,91% (inactive)
